Test results from PubChem BioAssay (NCI).
Compounds without any hit were thinned out: in the full panel of roughly 83,000, 20% have a hit.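 Single-dose data. Exposure time 48 hours. Values below 10 considered active.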 A number with no mark means an inactive call. The source made the active and inactive calls.

What was measured:
Test in all cases: NCI-60 one-dose screen, 48 h (100 = growth as untreated, 0 = no growth, -100 = all killed)
Conditions in all cases: 10 µM unless noted
SK-MEL-2 melanoma = tested on: SK-MEL-2 melanoma
EKVX NSCLC = tested on: EKVX NSCLC
SN12C renal = tested on: SN12C renal
UO-31 renal = tested on: UO-31 renal
TK-10 renal = tested on: TK-10 renal
ACHN renal = tested on: ACHN renal
CAKI-1 renal = tested on: CAKI-1 renal
A498 renal = tested on: A498 renal
MOLT-4 leukemia = tested on: MOLT-4 leukemia
SR leukemia = tested on: SR leukemia
RPMI-8226 leukemia = tested on: RPMI-8226 leukemia
OVCAR-8 ovarian = tested on: OVCAR-8 ovarian
OVCAR-5 ovarian = tested on: OVCAR-5 ovarian
OVCAR-4 ovarian = tested on: OVCAR-4 ovarian
SK-OV-3 ovarian = tested on: SK-OV-3 ovarian
OVCAR-3 ovarian = tested on: OVCAR-3 ovarian
HS 578T breast = tested on: HS 578T breast
NCI/ADR-RES ovarian = tested on: NCI/ADR-RES ovarian
IGROV1 ovarian = tested on: IGROV1 ovarian
CCRF-CEM leukemia = tested on: CCRF-CEM leukemia

SMILES | growth (SK-MEL-2 melanoma) | growth (EKVX NSCLC) [%] | growth (SN12C renal) [%] | growth (UO-31 renal) | growth (TK-10 renal) | growth (ACHN renal) | growth (CAKI-1 renal) | growth (A498 renal) [%] | growth (MOLT-4 leukemia) | growth (SR leukemia) | growth (RPMI-8226 leukemia) | growth (OVCAR-8 ovarian) [%] | growth (OVCAR-5 ovarian) [%] | growth (OVCAR-4 ovarian) | growth (SK-OV-3 ovarian) [%] | growth (OVCAR-3 ovarian) | growth (HS 578T breast) [%] | growth (NCI/ADR-RES ovarian) | growth (IGROV1 ovarian) | growth (CCRF-CEM leukemia)
c1ccc2c(c1)nc(CN1CCOCC1)n1cc(N3CCCC3)nc21 | 106% | 87.2 | 97.7 | 75.1% | 114% | 104% | 99.5% | 98.7 | 99% | 87% | 62.6% | 94.5 | 92.9 | 111% | 89.8 | 110% | 92.5 | 99% |  | 
COc1cccc(Nc2nccc(Nc3ccc4[nH]ncc4c3)n2)c1 | -37% (active) | 34 | 20.2 | -62.1% (active) | -77.7% (active) | -3.17% (active) | -30.8% (active) | 12.7 | -32.4% (active) | -11.5% (active) | -39.6% (active) |  | 32.9 | -59.6% (active) | 15.3 | -61.5% (active) | 23.9 | -11.4% (active) | -24.2% (active) | 
O=C(COc1ccc(/C=C2\Oc3ccccc3C2=O)cc1)Nc1nc2ccccc2s1 | 106% | 42.8 | 64.4 | -77.2% (active) | 134% | 72.7% | -83% (active) | 115 | -48.8% (active) | -71.9% (active) | -56.8% (active) |  | 67.8 | 89.9% | 116 | 66.5% | 88.5 | 75.5% |  | 
Cc1cccc(NC(=O)CSc2nc3ccccc3[nH]2)c1 | 109% | 93.4 | 98.8 | 75% | 106% |  | 82.6% | 53.4 | 102% |  | 99.8% | 103 | 106 | 93.2% | 95.9 | 107% | 90.7 | 98.4% | 97.6% | 102%
COc1ccc(NC(=O)c2nc(-c3cc(OC)c(OC)c(OC)c3)n(-c3cccc4ccccc34)n2)cc1OC | 43.7% | 44.6 | 52.9 | 6.34% (active) | 44.8% | 30.6% | 20.1% | 42.6 |  | 33.1% | 11.6% | 52.5 | 56.1 | 45.5% | 38.3 | 27.7% | 23.4 | 35.2% | 22.9% | 
O=[N+]([O-])c1ccc(Sc2cccc[n+]2[O-])c2nonc12 | 92.9% | 98.2 | 93.6 | 49.1% | 133% |  | 102% | 113 |  | 1.31% (active) | -12.2% (active) | 82.5 | 120 | 40.9% | 108 | -8.18% (active) | 24.8 | 84.8% | 6.59% (active) | -18.8% (active)
O=C1Nc2ccccc2/C1=C/c1cn(C(=O)c2ccc(Cl)cc2)c2ccccc12 | 120% | 59 | 95.4 | 74.7% | 130% |  | 59.1% | 116 | 109% |  | 74.5% | 95.1 | 110 | 78.3% | 104 | 98.7% | 106 | 104% | 72.7% | 104%
CN(C)c1ccc(-c2ccc3[nH]c(=O)nc(-c4ccccc4)c3c2)cn1 | 22.8% | 58.5 | 50.7 | 53% | 82.8% | 47.9% | 49.6% | 52.3 |  | 16.2% | 56.5% | 63.8 | 65.9 | 70.4% | 63.5 | 5.38% (active) | 55.6 | 49.4% | 49.7% | 
C[n+]1cccc(CC(=O)NO)c1 | 100% | 102 | 94.7 | 97.3% | 94.8% | 98.4% | 104% | 115 |  | 98.4% |  | 95.3 | 110 | 106% | 90.9 | 110% | 101 | 105% | 101% | 
COc1ccc(N=C(c2ccccc2)C2C(=O)c3ccccc3C2=O)cc1 | 40.8% | 104 | 104 | 40.5% | 103% |  | 88.1% | 61.2 | 49.2% |  | 37.2% | 83.3 | 104 | 77.3% | 108 | 82.3% | 86.9 | 91.9% |  | 46.1%
CNS(=O)(=O)c1n[nH]nc1-c1cc(C(C)(C)C)c(O)c(C(C)(C)C)c1 | 104% | 89.8 | 103 | 84.2% | 111% | 98.7% | 95.1% | 100 | 96.9% | 98.6% | 96.2% |  | 111 | 100% | 92.9 | 112% | 102 | 105% | 103% | 
